The supplement of paper PMC9177965

Tested on: HT29 RNF43 G659fs (RNF43 659mut, CRISPR-edited)
Test: cell viability activity relative to DMSO (negative = inhibition); higher = more viable cells (less growth inhibition)
Conditions: 5 µM; 96 h
Protocol: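 Broad Repurposing Library primary screen at a single dose of 5 uM. HT29 sg-Ctrl and HT29 RNF43 G659fs CRISPR-edited isogenic cells were seeded at 2500 cells/well in 384-well plates in duplicate and treated for 96 h. Viability was read by CellTiter-Glo and reported as % activity relative to DMSO, with MG132 as the positive control (negative = growth inhibition).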

Row | SMILES | cell viability activity
1 | CN(C)c1ccc(C(=O)NCCCCCCC(=O)NO)cc1 | -84.4%
2 | NS(=O)(=O)OC[C@@H]1C[C@@H](n2ccc3c(N[C@H]4CCc5ccccc54)ncnc32)C[C@@H]1O | -78%
3 | CC[C@H](C)[C@@H]([C@@H](CC(=O)N1CCC[C@H]1[C@H](OC)[C@@H](C)C(=O)N[C@@H](Cc1ccccc1)c1nccs1)OC)N(C)C(=O)[C@@H](NC(=O)[C@H](C(C)C)N(C)C)C(C)C | -55.7%
4 | C[C@@H](NC(=O)c1ncnc(N)c1Cl)c1ncc(C(=O)Nc2cc(C(F)(F)F)c(Cl)cn2)s1 | -24.4%
5 | OCCN1CCN(CCCN2c3ccccc3Sc3ccc(Cl)cc32)CC1 | -53.2%
6 | Nc1ncnc2c1c(-c1cccc(OCc3ccccc3)c1)cn2C1CC(CN2CCCC2)C1 (stereo not given) | -48%
7 | O=C(/C=C/c1ccc(CN(CCO)CCc2c[nH]c3ccccc23)cc1)NO | -95.4%
8 | C[C@@H]1CC[C@@]2(NC1)O[C@H]1C[C@H]3[C@@H]4CC=C5C[C@@H](O[C@@H]6O[C@H](CO)[C@@H](O[C@@H]7O[C@@H](C)[C@H](O)[C@@H](O)[C@H]7O)[C@H](O)[C@H]6O[C@@H]6O[C@@H](C)[C@H](O)[C@@H](O)[C@H]6O)CC[C@]5(C)[C@H]4CC[C@]3(C)[C@H]1[C@@H]2C | -94%
9 | CCNCCCNCCCCNCCCNCC | -31%
10 | CNC(=O)Nc1ccc(-c2nc(N3CC4CCC(C3)O4)c3cnn(C4CCC5(CC4)OCCO5)c3n2)cc1 | -50.9%
11 | C=CCNC1=C2C[C@@H](C)C[C@H](OC)[C@H](O)[C@@H](C)/C=C(\C)[C@H](OC(N)=O)[C@@H](OC)/C=C\C=C(/C)C(=O)NC(=CC1=O)C2=O | -90.1%
12 | O=C(CCCCCCC(=O)Nc1ccccc1)NO | -85.7%
13 | CCS(=O)(=O)Nc1ccc2[nH]c(O)c(C(=Nc3ccc(CN4CCCCC4)cc3)c3ccccc3)c2c1 | -77.1%
14 | Nc1ncnc2c1c(-c1cccc(OCc3ccccc3)c1)cn2C1CC(CN2CCC2)C1 (stereo not given) | -55.1%
15 | CCCSc1ccc2[nH]c(NC(=O)OC)nc2c1 | -63.8%
16 | C=CC(=O)Nc1cccc(Oc2nc(Nc3ccc(N4CCN(C)CC4)cc3)ncc2Cl)c1 | -46.3%
17 | CCOC(=O)[C@H](Cc1ccccc1)NC(=O)c1cc(Cl)c(OCCN2CCN(C)CC2)c(Cl)c1O | -34%
18 | O=C(/C=C/c1ccc2ccccc2n1)c1ccncc1 | -68.9%
19 | CCN(CC)CCNC(=O)c1c(C)[nH]c(/C=C2\C(=O)Nc3ccc(F)cc32)c1C | -99.7%
20 | CCNC(=O)Nc1ccc(-c2nc3c(c(N4CCOC[C@@H]4C)n2)CCN(C2COC2)C3)cc1 | -36.7%

Row | SMILES | cell viability activity
21 | Cc1cc(Nc2cc(N3CCN(C)CC3)nc(Sc3ccc(NC(=O)C4CC4)cc3)n2)n[nH]1 | -22.2%
22 | O=C(/C=C\n1cnc(-c2cc(C(F)(F)F)cc(C(F)(F)F)c2)n1)N1CC(F)(F)C1 | -72.2%
23 | CCOc1ccc(Cc2nccc3cc(OCC)c(OCC)cc23)cc1OCC | -32.7%
24 | NC(=O)Nc1cc(-c2cccc(F)c2)sc1C(=O)N[C@H]1CCCNC1 | -79.6%
25 | C[C@H]1O[C@H](O[C@H]2[C@H](O)[C@@H](O)[C@@H](O[C@H]3[C@H](O)[C@@H](O)C(O)O[C@@H]3CO)O[C@@H]2CO)[C@H](O)[C@@H](O)[C@@H]1N[C@H]1C=C(CO)[C@@H](O)[C@H](O)[C@H]1O (stereo not given in full) | -83.5%
26 | O=C(c1c(F)ccc(NS(=O)(=O)N2CC[C@@H](F)C2)c1F)c1c[nH]c2ncc(-c3cnc(C4CC4)nc3)cc12 | -66.1%
27 | Cc1ccc(S(=O)(=O)C=CC#N)cc1 | -98.8%
28 | c1cncc(CN2CCC(n3ncc4c(N5CCOCC5)nc(-c5ccc6[nH]ccc6c5)nc43)CC2)c1 | -74.3%
29 | CNCCCOc1cc(F)c(-c2c(Cl)nc3ncnn3c2N[C@@H](C)C(F)(F)F)c(F)c1 | -72.6%
30 | CCc1cccc(CC)c1NC(=O)N1Cc2[nH]nc(NC(=O)c3ccc(N4CCN(C)CC4)cc3)c2C1 | -46.8%
31 | Nc1ccccc1NC(=O)c1ccc(CNC(=O)OCc2cccnc2)cc1 | -71.7%
32 | CCN(CC)CC1CCN(c2ncc3ncnc(Nc4ccc(F)c(Cl)c4)c3n2)CC1 | -37.1%
33 | Cn1ncc(Cl)c1-c1cc(C(=O)N[C@H](CN)Cc2ccc(F)c(F)c2)oc1Cl | -70.4%
34 | CCCCc1nc2cc(/C=C/C(=O)NO)ccc2n1CCN(CC)CC | -99.3%
35 | C=C1CC[C@@H]2[C@](C)(CO)[C@H](O)CC[C@@]2(C)[C@@H]1C/C=C1/C(=O)OC[C@H]1O | -27.5%
36 | COc1cc(/C=C/c2ccc(OC)cc2OC)cc(OC)c1 | -65.4%
37 | CCN(CC)CCCCNc1ncc2cc(-c3c(Cl)cccc3Cl)c(NC(=O)NC(C)(C)C)nc2n1 | -49.6%
38 | C1CCC(C(CC2CCCCN2)C2CCCCC2)CC1 (stereo not given) | -92.4%
39 | CCN(CC)Cc1ccc2cc(COC(=O)Nc3ccc(C(=O)NO)cc3)ccc2c1 | -91.4%
40 | CS[C@H]1SC[C@H]2C(=O)N(C)[C@@H](C(C)C)C(=O)OC[C@@H](NC(=O)c3cnc4ccccc4n3)C(=O)N[C@@H](C)C(=O)N(C)[C@@H]1C(=O)N(C)[C@@H](C(C)C)C(=O)OC[C@@H](NC(=O)c1cnc3ccccc3n1)C(=O)N[C@@H](C)C(=O)N2C | -88%
